Where a name gives a salt, the structure may show the parent alone. ± gives the standard deviation of the averaged measurements.
Experiments:
[1] = tested on: Saccharomyces cerevisiae BY4741 SeMeCo community; test: z-score of prototroph abundance vs DMSO median; higher = larger share of this subpopulation than in DMSO controls; conditions: 10 µM; 24 h; SM minimal medium; subpopulation (auxotrophy): Prototroph
Procedure, shortened: (§1)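 Cells of a Saccharomyces cerevisiae BY4741 community, carrying four plasmids that each restored one auxotrophy and encoded a distinct fluorescent protein, were pre-grown overnight to OD600 1.0 and diluted to 0.3. A 70 µl volume was added to 384-well plates acoustically predosed with library drugs (10 µM final) and grown 24 h in minimal SM medium. After paraformaldehyde fixation, automated confocal microscopy was used, with single-auxotroph fluorescent strains for thresholds and autofluorescence correction. The abundance of each subpopulation was scored as a z-score against the vehicle-well median.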

[2] = tested on: Saccharomyces cerevisiae BY4741 SeMeCo community; test: z-score of subpopulation abundance vs DMSO median, subpopulation auxotrophic for M; higher = larger share of this subpopulation than in DMSO controls; conditions: 10 µM; 24 h; SM minimal medium; subpopulation (auxotrophy): M
Procedure, shortened: as §1

[3] = tested on: Saccharomyces cerevisiae BY4741 SeMeCo community; test: z-score of subpopulation abundance vs DMSO median, subpopulation auxotrophic for L; higher = larger share of this subpopulation than in DMSO controls; conditions: 10 µM; 24 h; SM minimal medium; subpopulation (auxotrophy): L
Procedure, shortened: as §1

[4] = tested on: Saccharomyces cerevisiae BY4741 SeMeCo community; test: z-score of subpopulation abundance vs DMSO median, subpopulation auxotrophic for H; higher = larger share of this subpopulation than in DMSO controls; conditions: 10 µM; 24 h; SM minimal medium; subpopulation (auxotrophy): H
Procedure, shortened: as §1

[5] = tested on: Saccharomyces cerevisiae BY4741 SeMeCo community; test: z-score of subpopulation abundance vs DMSO median, subpopulation auxotrophic for LU; higher = larger share of this subpopulation than in DMSO controls; conditions: 10 µM; 24 h; SM minimal medium; subpopulation (auxotrophy): LU
Procedure, shortened: as §1

[6] = tested on: Saccharomyces cerevisiae BY4741 SeMeCo community; test: z-score of subpopulation abundance vs DMSO median, subpopulation auxotrophic for LM; higher = larger share of this subpopulation than in DMSO controls; conditions: 10 µM; 24 h; SM minimal medium; subpopulation (auxotrophy): LM
Procedure, shortened: as §1

[7] = tested on: Saccharomyces cerevisiae BY4741 SeMeCo community; test: z-score of subpopulation abundance vs DMSO median, subpopulation auxotrophic for HM; higher = larger share of this subpopulation than in DMSO controls; conditions: 10 µM; 24 h; SM minimal medium; subpopulation (auxotrophy): HM
Procedure, shortened: as §1

[8] = tested on: Saccharomyces cerevisiae BY4741 SeMeCo community; test: z-score of subpopulation abundance vs DMSO median, subpopulation auxotrophic for HU; higher = larger share of this subpopulation than in DMSO controls; conditions: 10 µM; 24 h; SM minimal medium; subpopulation (auxotrophy): HU
Procedure, shortened: as §1

[9] = tested on: Saccharomyces cerevisiae BY4741 SeMeCo community; test: z-score of subpopulation abundance vs DMSO median, subpopulation auxotrophic for HL; higher = larger share of this subpopulation than in DMSO controls; conditions: 10 µM; 24 h; SM minimal medium; subpopulation (auxotrophy): HL
Procedure, shortened: as §1

[10] = tested on: Saccharomyces cerevisiae BY4741 SeMeCo community; test: z-score of subpopulation abundance vs DMSO median, subpopulation auxotrophic for HLU; higher = larger share of this subpopulation than in DMSO controls; conditions: 10 µM; 24 h; SM minimal medium; subpopulation (auxotrophy): HLU
Procedure, shortened: as §1

[11] = tested on: Saccharomyces cerevisiae BY4741 SeMeCo community; test: z-score of subpopulation abundance vs DMSO median, subpopulation auxotrophic for HUM; higher = larger share of this subpopulation than in DMSO controls; conditions: 10 µM; 24 h; SM minimal medium; subpopulation (auxotrophy): HUM
Procedure, shortened: as §1

[12] = tested on: Saccharomyces cerevisiae BY4741 SeMeCo community; test: z-score of subpopulation abundance vs DMSO median, subpopulation auxotrophic for LUM; higher = larger share of this subpopulation than in DMSO controls; conditions: 10 µM; 24 h; SM minimal medium; subpopulation (auxotrophy): LUM
Procedure, shortened: as §1

[13] = tested on: Saccharomyces cerevisiae BY4741 SeMeCo community; test: z-score of subpopulation abundance vs DMSO median, subpopulation auxotrophic for HLUM; higher = larger share of this subpopulation than in DMSO controls; conditions: 10 µM; 24 h; SM minimal medium; subpopulation (auxotrophy): HLUM
Procedure, shortened: as §1

[14] = tested on: Saccharomyces cerevisiae BY4741 SeMeCo community; test: mean cell size (pixel area) (pixels); higher = larger cells; conditions: 10 µM; 24 h; SM minimal medium
Procedure, shortened: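 Yeast cells were fixed with paraformaldehyde, imaged by automated confocal microscopy and analysed in Harmony to obtain mean cell pixel area per well. They came from a four-plasmid fluorescent Saccharomyces cerevisiae BY4741 community, each plasmid complementing one auxotrophy and carrying a fluorescent marker. Before imaging, 70 µl of culture at OD600 = 0.3 was incubated for 24 h in SM medium in 384-well plates predosed acoustically with drug (final 10 µM). Values are means of 3 replicates. Same SeMeCo high-content imaging drug screen: Selleck FDA-approved drugs at 10 µM, 24 h in SM medium, 384-well plates, 3 replicates.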

[15] = tested on: Saccharomyces cerevisiae BY4741 SeMeCo community; test: z-score of subpopulation abundance vs DMSO median, subpopulation auxotrophic for U; higher = larger share of this subpopulation than in DMSO controls; conditions: 10 µM; 24 h; SM minimal medium; subpopulation (auxotrophy): U
Procedure, shortened: as §1

[16] = tested on: Saccharomyces cerevisiae BY4741 SeMeCo community; test: z-score of subpopulation abundance vs DMSO median, subpopulation auxotrophic for UM; higher = larger share of this subpopulation than in DMSO controls; conditions: 10 µM; 24 h; SM minimal medium; subpopulation (auxotrophy): UM
Procedure, shortened: as §1

[17] = tested on: Saccharomyces cerevisiae BY4741 SeMeCo community; test: z-score of subpopulation abundance vs DMSO median, subpopulation auxotrophic for HLM; higher = larger share of this subpopulation than in DMSO controls; conditions: 10 µM; 24 h; SM minimal medium; subpopulation (auxotrophy): HLM
Procedure, shortened: as §1

Row | Compound | z-score of prototroph abundance [1] | z-score of subpopulation abundance [2] | z-score of subpopulation abundance [3] | z-score of subpopulation abundance [4] | z-score of subpopulation abundance [5] | z-score of subpopulation abundance [6] | z-score of subpopulation abundance [7] | z-score of subpopulation abundance [8] | z-score of subpopulation abundance [9] | z-score of subpopulation abundance [10] | z-score of subpopulation abundance [11] | z-score of subpopulation abundance [12] | z-score of subpopulation abundance [13] | mean cell size [14] | z-score of subpopulation abundance [15] | z-score of subpopulation abundance [16] | z-score of subpopulation abundance [17]
1 | Cc1c(-c2ccc(O)cc2)n(Cc2ccc(OCCN3CCCCCC3)cc2)c2ccc(O)cc12 [Bazedoxifene Acetate] | -0.23 | 0.99 | -0.2 | 0.29 | 0.06 | -0.35 | 0.8 | -1.12 | -0.12 | 0.21 | -0.26 | 0.65 | -0.3 | – | – | – | –
2 | O=C(Cn1ccnc1[N+](=O)[O-])NCc1ccccc1 [Benznidazole] | 0.22 | -0.28 | – | -0.18 | -0.43 | 0.19 | -0.4 | -0.83 | 0.08 | -0.74 | -0.52 | 0.15 | -0.21 | 12.49 ± 0.12 | 0.63 | 0.13 | -0.65
3 | C#CCC(Cc1cnc2nc(N)nc(N)c2n1)c1ccc(C(=O)N[C@@H](CCC(=O)O)C(=O)O)cc1 (stereo not given in full) [Pralatrexate] | – | 2.68 | 3.17 | 3.97 | -3.34 | 3.24 | 5.98 | -3.79 | 4.02 | 0.5 | -2.23 | -1.33 | – | 14.4 ± 0.34 | -4.47 | -5.43 | –
4 | Cc1c(S(=O)(=O)O)oc2c1C(=O)C(=O)c1c-2ccc2c1CCCC2(C)C [Tanshinone IIA sulfonate (sodium)] | – | 1.72 | 0.5 | 1.42 | -0.91 | -0.11 | – | -2.62 | 4.28 | -0.84 | – | 1.3 | 1.74 | 11.85 ± 0.095 | – | – | –
5 | O=C(Nc1cc(Cl)cc(Cl)c1O)c1c(O)c(Cl)cc(Cl)c1Cl [Oxyclozanide] | – | -2.38 | -0.21 | -2.53 | -0.32 | -0.51 | -2.11 | -1.36 | 1.03 | -0.55 | -0.71 | -0.27 | 2.05 | – | -0.91 | – | –
6 | C[C@]12CC[C@@H]3c4ccc(O)cc4CC[C@H]3[C@@H]1CCC2=O [Estrone] | 0.49 | -0.44 | 0.44 | – | 0.11 | 0.03 | -0.17 | -0.27 | -0.05 | -0.08 | -0.46 | -0.12 | -0.85 | – | -0.57 | -0.49 | –
7 | CC(=O)O[C@H]1C[C@@]2(C)[C@@H](C[C@@H](O)[C@H]3[C@@]4(C)CC[C@@H](O)[C@@H](C)[C@@H]4CC[C@@]32C)/C1=C(\CCC=C(C)C)C(=O)O [Fusidate Sodium] | – | 0 | -0.11 | 1.44 | 0.21 | -0.02 | – | 2 | – | 1.2 | – | -0.25 | -0.08 | 12.64 ± 0.067 | 0.34 | -0.27 | –
8 | C/C=C1\[C@H]2C=C(C)C[C@]1(N)c1ccc(=O)[nH]c1C2 [(-)-Huperzine A (HupA)] | 0.12 | 1.03 | -0.33 | -1.16 | -0.37 | -0.7 | 0.12 | -0.26 | -1.26 | -0.57 | – | -0.73 | – | 12.04 ± 0.12 | 0.2 | 0.89 | –
9 | Nc1nc2[nH]cc(CCc3ccc(C(=O)N[C@@H](CCC(=O)O)C(=O)O)cc3)c2c(=O)[nH]1 [Pemetrexed Disodium Hydrate] | 3.18 | -9.02 | – | 3.82 | 1.43 | -3.99 | -4.93 | 1.99 | 5.03 | 11.4 | -4.9 | -3.47 | 3.48 | 14.5 ± 0.077 | -1.03 | -7.6 | 1.25
10 | Cc1cc2c(s1)Nc1ccccc1N=C2N1CCN(C)CC1 [Olanzapine] | 0.17 | 0.84 | – | -0.12 | -0.6 | 0.65 | 0.2 | 0.19 | -0.15 | 0.07 | -0.5 | -0.6 | 0.21 | 12.5 ± 0.2 | -0.29 | 0.07 | -0.05
11 | C[C@@H]1C/C=C/C=C/C=C/C=C/[C@H](O[C@@H]2O[C@H](C)[C@@H](O)[C@H](N)[C@@H]2O)C[C@@H]2O[C@](O)(C[C@@H](O)C[C@H]3O[C@@H]3/C=C/C(=O)O1)C[C@H](O)[C@H]2C(=O)O [Natamycin] | -16.3 | -8.99 | 1.74 | 12.5 | 8.63 | – | – | 33.6 | 22.5 | 22.7 | 25.6 | 14.5 | 40.5 | 12.31 ± 0.094 | 4.12 | – | –
12 | CC[C@@H](CO)NCCN[C@@H](CC)CO [Ethambutol 2HCl] | -0.36 | -0.81 | – | – | 1.65 | 0.23 | -0.9 | 0.27 | 0.36 | 0.56 | 0.7 | 1.15 | 0.6 | 12.46 ± 0.11 | 1.13 | 1.23 | 0.16
13 | Nc1ccc2cc3ccc(N)cc3nc2c1 [Proflavine Hemisulfate] | 5.49 | 6.69 | – | 5.37 | -9.25 | -5.03 | 6.84 | -6.91 | -4.25 | -4.5 | -4.39 | -5.16 | -2.15 | 12.06 ± 0.0063 | -8.08 | -8.07 | -2.37
14 | CO/N=C(\C(=O)N[C@@H]1C(=O)N2C(C(=O)[O-])=C(C[N+]3(C)CCCC3)CS[C@H]12)c1csc(N)n1 [Cefepime Dihydrochloride Monohydrate] | -0.67 | 0.62 | 0.49 | 0.4 | 0.05 | 0.72 | 1.14 | – | 0.83 | 0.65 | – | – | 0.19 | 12.4 ± 0.19 | -0.42 | – | –
15 | Fc1ccc([C@@H]2CCNC[C@H]2COc2ccc3c(c2)OCO3)cc1 [Paroxetine HCl] | 0.34 | -0.31 | -0.43 | 0.09 | -0.16 | -0.61 | -0.49 | -1.01 | 0.14 | -0.09 | – | -1.08 | 0.06 | 12.47 ± 0.086 | 0.75 | -0.16 | –

Reference: the supplement of paper PMC8975748
